In PubChem BioAssay AID1259415 (National Center for Advancing Translational Sciences (NCATS), 2018):
About 18,000 (4.4%) of roughly 410,000 compounds were called active. Roughly 7% stayed inconclusive and do not appear here. Shown is part of a subset that was picked to be rich in actives. Values without a mark were called inactive. Rule as the data show it: active = activity change below about -60%; inconclusive = no clear call, values can overlap the other calls; inactive = above about -39%.

assay: qHTS Assay for inhibitors of the human cytomegalovirus (HCMV); conditions: HFF cells, HCMV-luciferase reporter, 72 h; at 57.5 µM; hits give low values
In short: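 Human foreskin fibroblasts infected with luciferase-reporter HCMV at MOI 1 PFU/cell, compounds at two doses. Luciferase measured 72 h post infection; normalized to buffer-only basal and Salinomycin (10uM) controls.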
% is scaled to controls: 0 for no effect and ±100 for the full control effect.

| Structure (SMILES) | activity change, negative = inhibition |
| --- | --- |
| O=[N+]([O-])c1cccc(/C([O-])=C(/C(=S)Nc2ccccc2F)[n+]2ccccc2)c1 | 18% |
| COc1cccc(C(=O)Nc2ccc(-c3cc(C(F)(F)F)nn3-c3ccccc3)cc2)c1 | -87.7% (active) |
| O=[N+]([O-])/C=C/c1ccc2c(ccn2Cc2ccccc2)c1 | -98% (active) |
| COc1ccccc1/C=N\Nc1cc(C)nc(-n2nc(C)cc2C)n1 | -94.4% (active) |
| COc1cc(OC)c(OC)cc1/C=C/c1nc2cc3ccccc3cc2c(=O)n1-c1ccc(F)c(Cl)c1 | 11% |
| COc1ccc(CCNc2nc3c(-c4cccc(F)c4)nnn3c3ccccc23)cc1OC | 30.2% |
| Fc1ccc(Cn2nnnc2C(c2cccs2)N2CCCCCC2)cc1 (stereo not drawn) | -74.3% (active) |
| C[n+]1ccc(/C=C/c2c[nH]c3ccccc23)cc1 | -99.1% (active) |
| Cc1[nH]c2ccccc2c1C(=O)CN1CCCC(C)C1 (stereo not drawn) | 64% |
| COc1ccc(-n2ncc3c2CC(C)(C)CC3NC(=O)CCc2c(C)nn(C)c2C)cc1 (stereo not drawn) | -35% |
| COc1ccc(NC(=O)c2ccc3nc(C(C)C)oc3c2)cc1OC | 6.52% |
| CCOc1ccc(Cl)cc1-c1cc(C(=O)NCc2cccs2)[nH]n1 | 8.26% |
| Cc1ccc(CNC(=O)CCc2c(C)nn(-c3ccc(N4CCCC4)nn3)c2C)cc1 | 19.6% |
| O=[N+]([O-])c1ccc(NC(=S)N2CCN(c3ccccn3)CC2)cc1 | -38.3% |
| COC(C(=O)Nc1ccc(S(=O)(=O)Nc2ccc(C)c(C)c2)cc1)c1ccccc1 (stereo not drawn) | -97.3% (active) |
| CCc1ccc(N(CC(=O)Nc2sc3c(c2C(=O)OC)CCCC3)S(C)(=O)=O)cc1 | 40.2% |
| COC(=O)c1ccc(/C=N/OCC(=O)Nc2cc(F)ccc2F)cc1 | 36.6% |
| Cc1noc(C)c1S(=O)(=O)N(C)C[C@H]1Oc2c(NC(=O)Nc3ccc4c(c3)OCO4)cccc2C(=O)N([C@H](C)CO)C[C@@H]1C | 22.1% |
| Cc1ccc(S(=O)(=O)N2CCC(C(=O)NCCC3=CCCCC3)CC2)cc1C | -15.1% |
| CCCCc1cc(=O)oc2c(C)c(OCC(=O)N3CCC(C(N)=O)CC3)ccc12 | -17.9% |

| Structure (SMILES) | activity change, negative = inhibition |
| --- | --- |
| O=C(COc1ccc(S(=O)(=O)N2CCCC2)cc1[N+](=O)[O-])N1CCCCC1 | -8.38% |
| CCC(=O)N1CCc2cc(CNC(=O)Nc3ccccc3Cl)ccc21 | 38.6% |
| COc1ccc(CCN2C(=O)c3oc4cc(C)cc(C)c4c(=O)c3C2c2ccccc2F)cc1OC (stereo not drawn) | -2.86% |
| O=C(CSc1oc(-c2ccccc2)nc1S(=O)(=O)c1ccc(Br)cc1)NC1CCCCC1 | 14% |
| O=C(NCCCN1CCN(c2cccc(Cl)c2)CC1)c1nnc(Cc2ccc(F)cc2Cl)o1 | -14.1% |
| NC(=O)c1ccc(Nc2ccc3c(c2)CCC3)c([N+](=O)[O-])c1 | -8.76% |
| O=C(CCN1CCCCC1)N=Nc1c(O)[nH]c2ccccc12 | 8% |
| CCC1OC(c2ccc([N+](=O)[O-])cc2)=Nc2ccccc21 (stereo not drawn) | 13.9% |
| Cc1ccc(OCc2n[nH]c(=S)n2-c2ccccc2)cc1 | -60.4% (active) |
| CC1CCCCC1NC(=O)/C(C#N)=C/C=C/c1ccccc1[N+](=O)[O-] (stereo not drawn) | -109% (active) |
| CC(C)CC(NS(=O)(=O)c1ccc2c(c1)oc(=O)n2C)C(=O)NCc1ccccc1Cl (stereo not drawn) | -14.5% |
| N/C(=N\OC(=O)N1c2ccccc2Sc2ccccc21)c1ccc(Br)cc1 | -63.7% (active) |
| COCC(C)n1c(C)cc(C(=O)CSc2cc(C)c3ccccc3n2)c1C (stereo not drawn) | -3.64% |
| Cc1ccc(CN2C(=O)SC(Nc3ccccc3)C2=O)cc1 (stereo not drawn) | 4.93% |
| CCCS(=O)(=O)Nc1cccc(-c2cn3ccsc3n2)c1 | -0.309% |
| Cc1cc(C)c2sc(NC(=O)c3ccc(S(=O)(=O)N4CCCC4)cc3)nc2c1 | 1.97% |
| Nc1nnn(CC(=O)N/N=C/c2ccccc2)n1 | -9.02% |
| COC(=O)C[C@H]1C=C[C@H](NC(=O)c2ccc(F)cc2)[C@@H](CO)O1 | 21.6% |
| CCOC(=O)c1cccc(NC(=O)c2ccc(F)cc2F)c1 | 17.1% |
| Cc1cc(=O)n(C)c(=O)n1CCCNc1ccccc1 | -33.2% |

| Structure (SMILES) | activity change, negative = inhibition |
| --- | --- |
| CC(=O)Nc1ccc(NC(=O)COC(=O)C2CCC(C(C)(C)C)CC2)cc1 (stereo not drawn) | -11.6% |
| O=C(COC(=O)Cc1ccccc1F)NCCc1ccccc1 | 106% |
| CC(C)Oc1ccc(S(=O)(=O)N2CCOCC2)cc1NC(=O)C1CCCC1 | 36.7% |
| CCN(c1ccc(Cl)cc1)S(=O)(=O)c1nnc(NC(=O)c2ccco2)s1 | 39.9% |
| Cc1ccc(S(=O)(=O)N2CCCCC2)cc1NC(=O)[C@@H]1CCCN1C(=O)c1cccs1 | 0% |
| COc1ccccc1/C=C/C1=NC(=C\N(C)C)/C(=O)O1 | 64.2% |
| COc1cccc(-n2c(=O)c3c(C)c(C(=O)N(C)C)sc3n(Cc3cccc(C)c3)c2=O)c1 | -2.38% |
| N=c1n(CCc2ccccc2)c2ccccc2n1Cc1ccccc1F | -70.6% (active) |
| CCCn1c(NCc2ccccc2F)nc2ccccc21 | 49.2% |
| Cc1ccc(C)c(N2CCN(S(=O)(=O)c3c(C)[nH]c(C)c3C(=O)N3CCCC3)CC2)c1 | -31.6% |
| CN(Cc1cccnc1)C(=O)c1cc(COc2ccc3ncccc3c2)on1 | -81.6% (active) |
| COC(=O)C1(C)CC1(c1ccccc1)c1ccccc1 (stereo not drawn) | 13.4% |
| Cc1c(Cl)cccc1NC(=O)c1noc2c1CCCC2 | -4.84% |
| COCn1c(C(O)c2ccccc2)cc2ccccc21 (stereo not drawn) | 3.56% |
| CCn1c(CC(=O)Nc2ccc(C)cc2)nnc1SCC(=O)Nc1nc(C)cs1 | 28.7% |
| CC(C)(C)c1ccc(OCC(=O)N2CCC(c3nc4ccccc4s3)CC2)cc1 | 4.7% |
| Cc1cc(C)c(NC(=O)CN2CCCCCC2)c(C)c1 | -39.4% |
| COc1ccc(CCNC(=O)c2cc3cccc4c3n2CC(C)S4)c(OC)c1OC (stereo not drawn) | 0% |
